# Test results from ChEMBL document CHEMBL3988442, “University of Dundee, Small-Polar-MMV Screening Library” (2021).
# Screen size: about 48,000 compounds; about 13,000 (27%) showed an effect of 50% or more. The list shows a part of the results.
# System: Wolbachia pipientis
# Assay: Anti-Wolbachia Cell-Based Screen
# Format: functional
# Design: scale not given: in the data most compounds retested in dose-response had high values
# Conditions: 5 µM
row,Structure (SMILES),Percent Effect [%]
1,CC(CCNC(=O)N(C)CC1CCOCC1)N1CCCCC1 (stereo unspecified),-7.573
2,Cc1ccc(-c2cccc(CC3(C(=O)O)CCOCC3)c2)c(C)c1,93.34
3,O=C1CO[C@H]2CN(Cc3c[nH]c4ccccc34)C[C@H]2N1,5.983
4,COc1ccc(CC(=O)N2CCN(c3nccn3C)CC2)cc1.Cl,92.57
5,Cc1ccsc1CNC(=O)CSc1nnc[nH]1,-7.3
6,CCOCc1nc(N2CCCC2)sc1C(=O)NCCC(=O)OCC,118
7,CC(C)COC(C)C(=O)N1CCC(C)CC1 (stereo unspecified),-15.15
8,O=C(CCCOc1ccccc1Cl)N1CCCC(n2cncn2)C1 (stereo unspecified),20.25
9,Cc1nnc2n1CCN(C(=O)c1cnc(C3CC3)s1)C2,2.098
10,COc1ccc(-c2noc(Cn3cc(C)cn3)n2)c(OC)c1OC,-1.893
11,CCn1c(C)cc(-c2csc(Cn3ccc(=O)[nH]c3=O)n2)c1C,-14.65
12,Cc1ccc(N2CCC(c3nccn3Cc3cscn3)CC2)nn1,-11.8
13,O=C(c1ccnn1-c1ccc2ccccn12)N1CCCC1,84.68
14,Cc1nc(-c2ccccc2)sc1CSCCC(N)=O,7.014
15,Cc1ccc(C(C(=O)O)N2CCCN(Cc3ccccn3)CC2)c(F)c1 (stereo unspecified),-1.838
16,Cc1noc(C)c1NC(=O)N1CCC(NC(=O)OC(C)(C)C)CC1,-9.132
17,O=C(O)C(F)(F)F.c1cnn(Cc2cn3c(n2)CN(Cc2nccs2)CC3)c1,25.66
18,O=C(c1ccnnc1)N1CCO[C@H]2[C@H](Oc3cccnc3)CC[C@@H]21,84
19,CCCn1nc(-c2nc(COc3ccccc3)no2)ccc1=O,-3.247
20,CC1CN(C(=O)c2nccnc2N)c2ccc(F)cc2O1 (stereo unspecified),-7.593
21,CCc1ccc(O)c(C(=O)N2CCN(CC(=O)N(CC)CC)CC2)c1,11.73
22,O=C(C1CCOCC1)N1CCN(CC2CC2)c2ncccc2C1,-9.379

row,Structure (SMILES),Percent Effect [%]
1,Cc1cc(C(=O)N2CCCC(c3nncn3C)C2)no1 (stereo unspecified),92.93
2,Cn1ccnc1-c1ccc(NC[C@H]2CCc3ccccc3O2)nn1,2.045
3,COc1ccc2nc(C3CC3)cc(C(=O)NCC(=O)N(C)C)c2c1,-4.105
4,CCOC(=O)CCC(=O)N1CC(c2nc(Cc3ccccc3)no2)C1,-13.25
5,Cn1cc(-c2nc3c(cc2C(=O)O)CCN(C(=O)C2CC2)CC3)cn1.O=C(O)C(F)(F)F,-6.455
6,COc1ccc(C(=O)N2C[C@@H](C)[C@@](C)(O)C2)cc1N1CCOCC1,-1.788
7,Cc1cnc(CN2CCN(C(C)c3nc(C(C)C)no3)CC2)cn1 (stereo unspecified),10.96
8,c1cnn(Cc2nnc(C3CCN(C4CCOCC4)CC3)n2C2CC2)c1,-3.51
9,COC(=O)c1cccn1C1CCN(C(=O)c2ccc(C)cc2O)CC1,105.5
10,Cc1cc(CN2CCC(C(=O)O)(n3ccc(-c4ccco4)n3)CC2)on1,185.7
11,Cc1cc(C)n(C2CCCN(C(=O)c3ccc(NC4CC4)nc3)C2)n1 (stereo unspecified),-9.75
12,CCOC(C(=O)N1CCn2c(nnc2C(C)C)C1)c1ccccc1 (stereo unspecified),-0.6295
13,CCOCCCn1c(NC(=O)c2cnn(C)c2)nc2ccccc21,-0.9199
14,O=C(NCCCNc1ccc(C(F)(F)F)cn1)c1ccc(F)cc1Br,166.7
15,COCCN(Cc1cccs1)c1nc(CCN)nc2ccccc12,106.1
16,CC(C)N1CCC(Cc2cncc(-c3cc(F)ccc3C(=O)O)n2)C1 (stereo unspecified),135
17,CCc1cnc2c(c1Nc1cccc(OC)c1)c(=O)n(C)c(=O)n2C,98.75
18,Cc1ccc(CNC2(Cc3cc(-c4ccc(F)cc4)on3)COC2)o1,-24.42
19,CN(C)c1nc2c(c(N3CCC(O)CC3)n1)CN(CC1CCNC1)CC2 (stereo unspecified),-8.406
20,CC(C)(C)OC(=O)NCC1CCN(C(=O)c2ccc(F)cc2F)C1 (stereo unspecified),18.58
21,Cn1cc(C[C@H]2[C@H](N3CCOCC3)CCN2C2CCOCC2)cn1.O=C(O)C(F)(F)F.O=C(O)C(F)(F)F,-4.511
22,COc1cc(N2CCCC(c3nccn3Cc3ccncc3)C2)ncn1 (stereo unspecified),26.87

row,Structure (SMILES),Percent Effect [%]
1,CSCCc1c(-c2ccccc2)ncn1CC(C)(C)N1CCOCC1,0.5421
2,CC(C)N(C)S(=O)(=O)c1ccc2c(c1)CCN(C(=O)c1cscn1)C2,99.31
3,CCC(=O)N1CCC(c2nc(C)c3c(n2)N(C)CCC3)CC1,112.7
4,CCNc1ncc(C(=O)NCc2csc(-c3ncccn3)n2)cn1,-30.13
5,c1csc(CN2CC[C@H]3O[C@@H](COCC4CC4)CC[C@H]32)c1,-24.01
6,Cc1cc(-c2cnc(NC3CCCC3)nc2-c2ccco2)on1,111.9
7,CC(C)N1CCCC(C(=O)N2CCN(c3nsc4ccccc34)CC2)C1 (stereo unspecified),104.9
8,c1coc(-c2nc(CN3CCn4c(nnc4C4CC4)C3)cs2)c1,21.52
9,Cc1cc(F)cc(S(=O)(=O)Nc2noc(C)n2)c1,-6.165
10,Cc1ccc2c(c1)c(CNC(=O)C1CCN(C(=O)C3CC3)CC1)nn2C,-8.87
11,CN(C)C1CCC2(CCN(Cc3nccn3C)CC2)c2ccccc21.O=C(O)C(F)(F)F.O=C(O)C(F)(F)F (stereo unspecified),100.5
12,CNC(=O)CCCNCc1c(C)nn(C)c1N(C)C,-1.91
13,C[C@H](NC(=O)c1cccc(CCC(C)(C)O)c1)C(N)=O,-11.41
14,CCc1ccc(O)c(C(=O)NC2CCN(C(=O)OC)CC2)c1,2.941
15,CCOc1ccc(CN(CCC#N)CCN2CCOCC2)cc1OC,119.9
16,C=C(C)CN1CCC(NC(=O)NCCc2ccc(N(C)C)cc2)CC1,-10.94
17,CC(C)(C)CC(=O)NCC(=O)NS(=O)(=O)c1cccnc1,-1.885
18,CCCC1C=CCN1C(=O)c1cc(COc2ccccc2)[nH]n1 (stereo unspecified),130
19,CCCc1nncn1-c1cc(OC)ccc1OC,-4.578
20,CCN(Cc1ccccc1Cl)Cn1nc(C)c2c(C)onc2c1=O,88.73
21,CC(C)c1nccn1C(C)C(=O)NC1Cc2ccccc2C1 (stereo unspecified),10.2
22,CS(=O)(=O)CCCN1CCOC2(CCc3ccccc32)C1 (stereo unspecified),-1.468

row,Structure (SMILES),Percent Effect [%]
1,O=C(c1ccoc1)N1CCC(Nc2cccnn2)CC1,90.61
2,CC(CO)NS(=O)(=O)c1cccc(C(C)C)c1 (stereo unspecified),-1.865
3,Cc1nn(C)c(N2CCOCC2)c1CNC1CCS(=O)(=O)C1 (stereo unspecified),-13.17
4,COc1ccc(CN2C[C@@H]3CN(C(=O)c4ccsc4)C[C@@H]3C2=O)cc1,-7.26
5,CC(C)(C)NC(=O)CNC(=O)CCc1ccccc1Br,12.72
6,CCc1nc(C2CCCN(c3ncccn3)C2)no1 (stereo unspecified),22.68
7,CCNC(=O)CCC(=O)NC1(c2cccc(Br)c2)CC1,-12.14
8,Cc1nnc(CN2CCN(CCOc3ccccc3C#N)CC2)n1C,-3.944
9,CC(C)CN1CC(C(=O)NCCc2c[nH]cn2)CC1=O (stereo unspecified),10.41
10,CC(=O)N1CCCC(Cc2cncc(Br)c2)C1 (stereo unspecified),130.8
11,CCS(=O)(=O)c1ccc(N2CCC(NC(=O)CCC(C)C)CC2)cc1,4.61
12,CCC(CC)C(=O)NS(=O)(=O)CCc1ccccc1,-5.917
13,CC(=O)N[C@@H]1CN(C2CCN(c3cccc(C)c3C)CC2)C[C@H]1C(C)C,-7.453
14,O=C(c1ccco1)N1CCOCC2(C1)CN(c1ccccn1)C(=O)CO2 (stereo unspecified),92.62
15,CC(C)N1C(=O)CC(NC(=O)c2cc(Cl)sc2Cl)C1=O (stereo unspecified),-12.95
16,Cc1nc(CN2CCN(CC3CCOC3)Cc3cccnc32)cs1.O=C(O)C(F)(F)F.O=C(O)C(F)(F)F.O=C(O)C(F)(F)F (stereo unspecified),-0.3757
17,O=C(c1coc(-c2ccccc2)n1)N1CCCC1,6.616
18,Cc1nsc(NC2CC(=O)N(C(C)(C)C)C2)n1 (stereo unspecified),-3.11
19,O=C(NCc1ccc(-n2cncn2)nc1)c1ccc2c(c1)CCO2,2.792
20,COCCCNC(=O)C1CN(C(=O)c2cnccn2)C1,10.57
21,CC(C)c1noc(CS(=O)(=O)Cc2nc(C(C)C)no2)n1,-3.73
22,Cn1cnnc1C1CCCN(C(=O)CCc2ccc3c(c2)OCO3)C1 (stereo unspecified),6.982

row,Structure (SMILES),Percent Effect [%]
1,COCCOc1ccc(NC(=O)C2CC(=O)N(C)C2)cn1 (stereo unspecified),-11.2
2,CCN(C)CC1CCN(C(=O)NCCC2Cc3ccccc3C2)C1 (stereo unspecified),-23.1
3,Nc1nc(C2CCN(C(=O)c3cnco3)CC2)cs1,114.6
4,CCC(Nc1nccc(C2CCCC2)n1)c1ccccn1 (stereo unspecified),15.43
5,Cc1n[nH]c(CN2CCN(Cc3ccccc3)[C@@H]3CS(=O)(=O)C[C@@H]32)n1,-3.3
6,Cc1nc(C)c(C(=O)N2CCCc3c(F)cccc32)o1,-18.15
7,CCc1nc2c(c(N3CCOCC3)n1)CCN(C(=O)N1CCCC1)CC2,-8.543
8,O=C(O)C(F)(F)F.O=C(c1ccccc1)N1C[C@H]2CCC[C@@]2(COCc2ccncc2)C1,12.44
9,O=S1(=O)CCC(c2nnc(-c3cnc4onc(C5CC5)c4c3)o2)C1 (stereo unspecified),-6.363
10,CSc1ccc(C(=O)N2C[C@H]3CC[C@@H]2CN(Cc2ccccc2)C3)cc1,17.05
11,COc1ccc(C(=O)N2CCCC2c2cnn(C)c2)cn1 (stereo unspecified),112.3
12,c1ccc(-c2ncc(CN3CCCCC3CCn3cccn3)cn2)nc1 (stereo unspecified),-35.25
13,CCN(C)S(=O)(=O)c1ccc(Cl)cc1C#N,-3.723
14,Fc1cccc(-n2ccc(CN3CCCC3Cn3cccn3)n2)c1 (stereo unspecified),141.1
15,COc1ccccc1NC(=O)c1[nH]nc(C(C)C)c1Br,-4.147
16,Cc1nc(C(C)(C)NC(=O)Nc2ccc(C#N)cc2)no1,2.937
17,CS(=O)(=O)N1C[C@@H](NC(=O)c2ccno2)[C@@H]2OCCC[C@@H]21,112.1
18,Cc1cc(C)n(C2CCCN(C(=O)COCC(F)(F)F)C2)n1 (stereo unspecified),-14.38
